Among all 48,000 compounds or so, about 13,000 (27%) showed an effect of 50% or more. The list shows a part of the results.
The compounds below were run on Wolbachia pipientis (assay: Anti-Wolbachia Cell-Based Screen). Conditions: 5 µM.
Format: functional
Set-up: scale not given: in the data most compounds retested in dose-response had high values

Structure (SMILES)	Percent Effect
COc1ccc(CN2CCN(CC3CC3)[C@@H]3CS(=O)(=O)C[C@@H]32)cc1C	20.23%
Cc1nn(C)c2ncc(NC(=O)N(C)Cc3cnn(C)c3)cc12	3.959%
CC(C)c1cc(C(=O)N(C)Cc2cccc3ncccc23)n(C)n1	-7.2%
CS(=O)(=O)NC[C@@H]1OC[C@H]2CN(Cc3ccccc3)CC[C@H]21.O=C(O)C(F)(F)F	107.1%
COCCS(=O)(=O)Cc1nnnn1-c1ccccc1	8.083%
CCc1nnc(CN2CCC(N3CCN(CC)C3=O)CC2)o1	119.1%
N#Cc1ccnc(NCc2cc3n(n2)CCCN(C(=O)C2CCC2)C3)c1	115.4%
Cc1c(C(=O)N2CCC(O)(CN(C)C)C2)c2cc(O)ccc2n1C (centres undefined)	-4.838%
O=C(CCC1CCN(C(=O)c2cc[nH]c2)CC1)NCc1cccc(Cl)c1	14.78%
COc1ccc(Nc2ccc(C#N)cn2)cc1N1CCCC1=O	-10.87%
CNc1cncc(C2CCCN2C(=O)c2ccc3nc(C)[nH]c3c2)n1 (centres undefined)	94.32%
CCOCCCn1c(NC(=O)c2cnc(C)s2)nc2ccccc21	27.94%
CCOCC1CN(C(=O)N(C)C)Cc2nn(C)cc21 (centres undefined)	-8.201%
CSc1ccc(C(=O)N2CC(=O)N(CC3CC3)CC(O)C2)cc1 (centres undefined)	119.8%
CCOc1ncnc2c1CCN(C(=O)NCc1cccnc1)CC2.O=C(O)C(F)(F)F	0.188%
Cc1cncc(C(=O)N2CCc3ncc(Cn4cccn4)n3CC2)c1	88.89%
Cc1ccc(CN(C)C(=O)C(C)n2cncn2)o1 (centres undefined)	-9.156%
CC(=O)Nc1cc(C(=O)N2CCOCC2c2ccc(C)o2)ccc1F (centres undefined)	-2.563%
Cc1cnn(CCNCc2nc(COc3ccc(F)cc3)no2)c1	-9.095%
COc1ccccc1C(C)(C)NCc1ccc(C)o1	6.664%
O=C1NCc2ccc(NC(=O)C3CCCN3c3nccs3)cc21 (centres undefined)	-9.996%
O=C(O)C1c2nc[nH]c2CCN1CC(c1ccccc1)c1ccccc1 (centres undefined)	-19.87%
CS(=O)(=O)NCc1cc2n(n1)CCCN(Cc1ccc(Cl)s1)C2	7.385%
COc1ccc(Br)cc1CN(C)C(C)c1nc(C)no1 (centres undefined)	6.293%
c1cc(-c2ccc3c(c2)CCC32CCNCC2)ccn1	-7.075%
CCOc1cccc(NC(=O)c2cc[nH]n2)n1	87.66%
Cc1nc([C@@H]2C[C@@H]3CCN(C(=O)Cc4ccsc4)C[C@H]3O2)no1	-14.45%

Structure (SMILES)	Percent Effect
CCCc1nnc(NCCc2noc(C3CCC3)n2)o1	108%
Cc1cc(C(=O)N2CCC3(CC2)C(=O)N(C)CCN3CC2CC2)c(C)o1.O=C(O)C(F)(F)F	105.3%
N#CCCN(CC1CCOC1)Cn1ccc(-c2ccccc2)n1 (centres undefined)	-2.845%
CN(Cc1cccnc1)CC1CC12CCCC2 (centres undefined)	103.1%
CS(=O)(=O)Cc1nc(CN2CCc3ccccc3CC2)cs1	14.86%
O=C1N(C2CCCCC2)C[C@H]2CN(C3CCC3)CCN12	-8.618%
CC(C)(CCS(C)(=O)=O)CNc1ccc2ccc(F)cc2n1	0.04358%
CC(C)N(CCO)C(=O)C1CCC(=O)N(CCc2cccc(F)c2)C1 (centres undefined)	8.608%
CC(NCC(=O)NCC(=O)Nc1ccc(F)cc1)c1cccs1 (centres undefined)	91.77%
CCOCC1CN(S(=O)(=O)c2cccc(C)c2)Cc2nccn2C1 (centres undefined)	102.9%
O=C(NCCN1CCOCC1)NCc1ncc(-c2ccccc2)o1	4.39%
Cc1cc(C(=O)N2CCCC2)ccc1NCC(=O)N1CCCCC1C (centres undefined)	98.59%
Cc1sc2nc(CCN)nc(N3CCS(=O)(=O)CC3)c2c1C	5.115%
CC(C)N(CC(=O)Nc1cccc(C#N)c1)C1CC1	-12.82%
Cc1ccc(CNCc2cccc3cn[nH]c23)c(OC2CCOC2)c1 (centres undefined)	1.328%
CC(OCC(F)(F)F)C(=O)Nc1ccc(-n2cncn2)nc1 (centres undefined)	-8.836%
COCCOC[C@]1(CNC(=O)c2ccc(OC)cc2)C[C@@H](O)[C@@H](O)C1	-0.4241%
CCOCCC(=O)N1CCCCC1CCn1cccn1 (centres undefined)	-10.55%
CCOC(=O)C1CC2(CCCC2)N2CCC(=O)N12 (centres undefined)	94.86%
O=C(O)C(F)(F)F.O=C(c1cccnc1)N1CCC2(CCN(C(=O)N3CCCC3)CC2)C1	121.5%
CCn1cnnc1C1CCN(C(=O)c2ccc3c(c2)nnn3C)CC1	122.3%
CCCc1nc(CN2CCCC2Cn2cncn2)cs1 (centres undefined)	0.1257%
Cc1cc(N(C)C)nc(C2COCCN2Cc2nccn2C)n1 (centres undefined)	106.8%
O=C(c1nnn(-c2ccccc2Cl)c1-c1ccccn1)N1CCSCC1	5.989%
CC(=O)Nc1ccc(CNC(=O)CNCc2nnc(C)o2)cc1	-22.07%
Cc1[nH]ccc1C(=O)N1CCC2(CC1)c1nc[nH]c1CCN2CC(C)C	14.8%
Cc1cc(CN(C)C(=O)CN2CC3(CCNCC3)OC2=O)n(C)n1	-5.459%

From ChEMBL document CHEMBL3988442, “University of Dundee, Small-Polar-MMV Screening Library” (2021)
